# Where a name gives a salt, the structure may show the parent alone. A number with no mark means an inactive call.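 How the source made its calls: for the amine columns active = adjusted P below 0.05 in both replicates with a change the same way and a mean fold change under 0.8 or over 1.25; inactive = the rest.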
# Test system: Klebsiella aerogenes DSM 30053
# Experiment: fold change of Putrescine concentration vs plate DMSO controls (fold change (ratio)); higher = more amine produced, active = hit call of the paper (significant change in both replicates, either direction)
# Conditions: incubation time: 27 h, anaerobic, 37 °C
# In short: (§1)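 Amines were quantified by LC–triple-quadrupole MS in dynamic MRM mode against external calibration curves, with drift correction within each batch. The samples were whole anaerobic mGAM cultures of four gut bacterial strains, grown for 27 h at 37 °C in 80 µL wells and extracted with cold acetonitrile/methanol with 0.1% formic acid, then centrifuged. Values are reported as fold change over DMSO controls on the same plate. The mean of 2 biological replicates is given.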
row,SMILES,fold change of Putrescine concentration
1,C1CCC(C(CC2CCCCN2)C2CCCCC2)CC1 (configuration not stated) [Perhexiline maleate] (20 µM),1.01
2,COc1ccc(-c2cc(=O)c3c(O)cc(O[C@@H]4O[C@H](CO[C@@H]5O[C@@H](C)[C@H](O)[C@@H](O)[C@H]5O)[C@@H](O)[C@H](O)[C@H]4O)cc3o2)cc1O [Diosmin] (20 µM),0.992
3,CC(C)N1CCN(c2ccc(OCC3COC(Cn4cncn4)(c4ccc(Cl)cc4Cl)O3)cc2)CC1 (configuration not stated) [Terconazole] (20 µM),0.993
4,CCCCNc1ccc(C(=O)OCCN(C)C)cc1 [Tetracaine hydrochloride] (20 µM),1.04
5,CCC(=O)OCC(=O)[C@@]1(OC(=O)CC)[C@H](C)C[C@H]2[C@H]3[C@H]([C@@H](O)C[C@@]21C)[C@@]1(C)C=CC(=O)C=C1C[C@H]3Cl [Alclometasone dipropionate] (20 µM),1.02
6,C#CCN(C)CCCOc1ccc(Cl)cc1Cl [Clorgyline hydrochloride] (20 µM),0.984
7,CCCCS(=O)(=O)N[C@@H](Cc1ccc(OCCCCC2CCNCC2)cc1)C(=O)O [Tirofiban hydrochloride] (20 µM),1
8,CC(C)CN(C[C@@H](O)[C@H](Cc1ccccc1)NC(=O)O[C@H]1CCOC1)S(=O)(=O)c1ccc(N)cc1 [Amprenavir] (20 µM),1.01
9,CC[C@H](C)C(=O)O[C@H]1C[C@@H](C)C=C2C=C[C@H](C)[C@H](CC[C@@H]3C[C@@H](O)CC(=O)O3)[C@H]21 [Lovastatin] (20 µM),1.02
10,CN(C)CCN(Cc1ccc(Cl)cc1)c1ccccn1 [Chloropyramine hydrochloride] (20 µM),0.975
11,COC(c1ccccc1)(c1ccccc1)[C@H](Oc1nc(C)cc(C)n1)C(=O)O [Ambrisentan] (20 µM),0.992
12,O=C(O)CCC(=O)Nc1ccc(S(=O)(=O)Nc2nccs2)cc1 [Succinylsulfathiazole] (20 µM),0.997
13,CN(C)CCC=C1c2ccccc2C=Cc2ccccc21 [Cyclobenzaprine hydrochloride] (20 µM),1

# Test system: Escherichia coli IAI1
# Experiment: fold change of Cadaverine concentration vs plate DMSO controls (fold change (ratio)); higher = more amine produced, active = hit call of the paper (significant change in both replicates, either direction)
# Conditions: incubation time: 27 h, anaerobic, 37 °C
# In short: as §1
row,SMILES,fold change of Cadaverine concentration
1,CN1CCCN=C1/C=C/c1cccc(O)c1 [Oxantel pamoate] (20 µM),1.01
2,COC(=O)[C@H](c1ccccc1Cl)N1CCc2sccc2C1 [Clopidogrel] (20 µM),0.975
3,CCCCCCCCCCCCCCCCCCCCCC(=O)Nc1ccn([C@@H]2O[C@H](CO)[C@@H](O)[C@@H]2O)c(=O)n1 [Enocitabine] (20 µM),1.01
4,CN(C)CCCN1c2ccccc2[S+]([O-])c2ccc(Cl)cc21 (configuration not stated) [Chlorpromazine Sulfoxide] (20 µM),1.01
5,CCN(CC)CCOC(=O)C1(c2ccc([N+](=O)[O-])cc2)CCCC1 [Nitrocaramiphen hydrochloride] (20 µM),1.03
6,COc1ccc(CC2c3cc(OC)c(OC)cc3CC[N+]2(C)CCC(=O)OCCCCCOC(=O)CC[N+]2(C)CCc3cc(OC)c(OC)cc3C2Cc2ccc(OC)c(OC)c2)cc1OC (configuration not stated) [Atracurium besylate] (20 µM),1
7,O=C(O)C[C@H](O)C[C@H](O)/C=C/c1c(C2CC2)nc2ccccc2c1-c1ccc(F)cc1 [Pitavastatin calcium] (20 µM),1
8,CC(Cc1cccc(C(F)(F)F)c1)NCCOC(=O)c1ccccc1 (configuration not stated) [Benfluorex] (20 µM),0.975
9,S=c1[nH]cnc2nc[nH]c12 [Mercaptopurine] (20 µM),0.879
10,CC(C(=O)O)c1ccc(N2Cc3ccccc3C2=O)cc1 (configuration not stated) [Indoprofen] (20 µM),0.998
11,C[C@@H](O[C@H]1OCCN(Cc2n[nH]c(=O)[nH]2)[C@H]1c1ccc(F)cc1)c1cc(C(F)(F)F)cc(C(F)(F)F)c1 [Aprepitant] (20 µM),1.02
12,Cc1nnc(NS(=O)(=O)c2ccc(N)cc2)s1 [Sulfamethizole] (20 µM),1.03
13,O=C(Cn1c(=O)sc2ccc(Cl)cc21)N1CCN(CCO)CC1 [Tiaramide Hydrochloride] (20 µM),0.963
14,Clc1ccc(COC(Cn2ccnc2)c2ccc(Cl)cc2Cl)c(Cl)c1 (configuration not stated) [Miconazole] (20 µM),0.974
15,Cc1cn[nH]c1 [Fomepizole] (20 µM),1.02
16,CC[C@H]1OC(=O)[C@H](C)[C@@H](O[C@H]2C[C@@](C)(OC)[C@@H](O)[C@H](C)O2)[C@H](C)[C@@H](O[C@@H]2O[C@H](C)C[C@H](N(C)C)[C@H]2O)[C@](C)(OC)C[C@@H](C)C(=O)[C@H](C)[C@@H](O)[C@]1(C)O [Clarithromycin] (20 µM),0.944
17,CCCC(=O)OCOC(=O)C1=C(C)NC(C)=C(C(=O)OC)C1c1cccc(Cl)c1Cl (configuration not stated) [Clevidipine] (20 µM),0.985
18,CC[N+](CC)(CC(=O)Nc1c(C)cccc1C)Cc1ccccc1 [Denatonium benzoate] (20 µM),0.91
19,COc1cc(/C=C/C(=O)N2CCN(CC(=O)N3CCCC3)CC2)cc(OC)c1OC [Cinepazide maleate] (20 µM),0.933
20,COC(=O)C1=C(C)NC(C)=C(C(=O)O[C@H]2CCN(Cc3ccccc3)C2)[C@H]1c1cccc([N+](=O)[O-])c1 [Barnidipine Hydrochloride] (20 µM),1.02

row,SMILES,fold change of Cadaverine concentration
1,COCCCOc1ccnc(C[S+]([O-])c2nc3ccccc3[nH]2)c1C (configuration not stated) [Rabeprazole sodium salt] (20 µM),0.955
2,CN(C)[C@@H]1C(=O)C(C(N)=O)=C(O)[C@@]2(O)C(=O)C3=C(O)c4c(O)ccc(Cl)c4[C@@H](O)[C@H]3C[C@@H]12 [Demeclocycline hydrochloride] (20 µM),0.225 (active)
3,O=C1[C@H]2CCCC[C@H]2C(=O)N1CCCCN1CCN(c2nsc3ccccc23)CC1 [Perospirone hydrochloride] (20 µM),1.03
4,CC1=C(/C=C/C(C)=C/C=C/C(C)=C/C(=O)O)C(C)(C)CCC1 [Retinoic acid] (20 µM),0.989
5,C[N+]1(C)CCC(OC(=O)C(O)(c2ccccc2)C2CCCC2)C1 (configuration not stated) [Glycopyrrolate bromide] (20 µM),1.01
6,COc1ccc2cc([C@H](C)C(=O)O)ccc2c1 [(S)-Naproxen] (20 µM),1
7,C1CCC(C(CC2CCCCN2)C2CCCCC2)CC1 (configuration not stated) [Perhexiline maleate] (20 µM),1.05
8,COc1ccc(-c2cc(=O)c3c(O)cc(O[C@@H]4O[C@H](CO[C@@H]5O[C@@H](C)[C@H](O)[C@@H](O)[C@H]5O)[C@@H](O)[C@H](O)[C@H]4O)cc3o2)cc1O [Diosmin] (20 µM),0.971
9,CC(C)N1CCN(c2ccc(OCC3COC(Cn4cncn4)(c4ccc(Cl)cc4Cl)O3)cc2)CC1 (configuration not stated) [Terconazole] (20 µM),0.989
10,CCCCNc1ccc(C(=O)OCCN(C)C)cc1 [Tetracaine hydrochloride] (20 µM),0.983
11,CCC(=O)OCC(=O)[C@@]1(OC(=O)CC)[C@H](C)C[C@H]2[C@H]3[C@H]([C@@H](O)C[C@@]21C)[C@@]1(C)C=CC(=O)C=C1C[C@H]3Cl [Alclometasone dipropionate] (20 µM),0.986
12,C#CCN(C)CCCOc1ccc(Cl)cc1Cl [Clorgyline hydrochloride] (20 µM),0.983
13,CCCCS(=O)(=O)N[C@@H](Cc1ccc(OCCCCC2CCNCC2)cc1)C(=O)O [Tirofiban hydrochloride] (20 µM),1
14,CC(C)CN(C[C@@H](O)[C@H](Cc1ccccc1)NC(=O)O[C@H]1CCOC1)S(=O)(=O)c1ccc(N)cc1 [Amprenavir] (20 µM),0.952
15,CC[C@H](C)C(=O)O[C@H]1C[C@@H](C)C=C2C=C[C@H](C)[C@H](CC[C@@H]3C[C@@H](O)CC(=O)O3)[C@H]21 [Lovastatin] (20 µM),1.01
16,CN(C)CCN(Cc1ccc(Cl)cc1)c1ccccn1 [Chloropyramine hydrochloride] (20 µM),1.58 (active)
17,COC(c1ccccc1)(c1ccccc1)[C@H](Oc1nc(C)cc(C)n1)C(=O)O [Ambrisentan] (20 µM),0.985
18,O=C(O)CCC(=O)Nc1ccc(S(=O)(=O)Nc2nccs2)cc1 [Succinylsulfathiazole] (20 µM),0.991
19,CN(C)CCC=C1c2ccccc2C=Cc2ccccc21 [Cyclobenzaprine hydrochloride] (20 µM),1.01

# Reference: the supplement of paper PMC12494721
